Shown are actives, neighbours in structure and some others; about 4% of the full set was active somewhere.
Shn3 inh set2 – reduction of Shn3 3'UTR firefly luciferase signal, primary screen, Schnurri-3 inhibitor project, cell-based, Clone20 osteoblasts, set 2; Clone20 osteoblast Shn3 3'UTR firefly luciferase, 24 h; inhibition, % at 12.5 µM; actives 0.52% (n = 360,000);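 active = mean inhibition of at least 75% with every replicate also reaching 75%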;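 also: 0% = median of neutral control wells and 100% = pilot-screen positive control compound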
Mdm2 MdmX PPI – inhibitors of human Mdm2-MdmX association, primary screen, cell-based, luminescence, split luciferase, SaOS-2, uHTS; Protein Mdm4 (Homo sapiens) + E3 ubiquitin-protein ligase Mdm2 (Homo sapiens), …; SaOS-2 split-luciferase Mdm2/MdmX complementation; inhibition, % at 8 µM; actives 3% (n = 330,000); AID 485346, 2010;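 active = inhibition of at least 50% at 8 µM in the primary screen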
CSC inhib – cancer stem cell viability inhibitors, primary screen, luminescence; cancer stem cell-like cells viability; inhibition, % at 7.5 µM; actives 1.1% (n = 300,000); AID 2717, 2010; in the data active = inhibition above about 75%; tested in HMLE shEcad cells
Gli-Sufu antag – Gli-Sufu pathway antagonists, primary screen, luciferase luminescence, Sufu-KO-LIGHT cells, uHTS; Sufu-KO-LIGHT fibroblasts, Gli luciferase reporter luminescence; inhibition, % at 5 µM; actives 0.74% (n = 340,000);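 active = inhibition above about 55%, limit read from the data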;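 also: 0% = DMSO-treated cells and 100% = wells with medium but no cells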
Beta apoptosis – inhibitors of cytokine-induced beta cell apoptosis, primary screen, luminescence; AID 435005, 2010; INS-1E cytokine-induced death, ATP luminescence, 48 h; percent of positive-control rescue, neutral wells zero; actives 0.8% (n = 300,000); protection from apoptosis, % (no concentration beside the values);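 active = Every replicate reaches about 75%, or at least half do and their mean reaches it too, limit read from the data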;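 also: 0% = cytokine-treated negative control wells and 100% = positive control rescue; higher means more ATP so stronger rescue from cytokine killing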
PAX8 reporter – inhibitors of PAX8-driven TPO luciferase reporter, primary screen, RMG-I cells, single concentration; SteadyGlo, 24 h; inhibition, % at 12.6 µM; actives 1.2% (n = 360,000); AID 652154, 2013;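 active = mean replicate inhibition at least 60% with every replicate also reaching 60%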;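 also: luciferase light reporting Pax8 driven TPO promoter activity; plate controls were median of neutral control wells for no effect and mitoxantrone controls for full effect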
An asterisk follows results filed as active.

What do the screens show for `O=C1CN(Cc2ccc(F)cc2)C[C@@H]2[C@@H](c3ccc(Br)cc3)[C@@H](CO)N12`?
PAX8 reporter: 73*

Results for CCC(=O)c1ccc(O)c(OC)c1 ?
Shn3 inh set2: -1; Mdm2 MdmX PPI: -1; CSC inhib: -7; Gli-Sufu antag: 1; Beta apoptosis: -10

How did O=C(CSc1nnc(-c2ccc(Br)cc2)o1)Nc1cccc(C(=O)O)c1 do in these assays?
Shn3 inh set2: 28; Mdm2 MdmX PPI: 49; CSC inhib: -9; Gli-Sufu antag: -53; Beta apoptosis: -3; PAX8 reporter: 83*

How did COc1ccc(CC(N)c2csc(NC(=O)c3cc(C(C)(C)C)nn3Cc3ccccc3)n2)cc1 (stereo not drawn) do in these assays?
Shn3 inh set2: 94*; PAX8 reporter: 4

How did COc1ccc(S(=O)(=O)Oc2ccc3ccccc3c2)cc1 do in these assays?
Shn3 inh set2: -15; Mdm2 MdmX PPI: -19; CSC inhib: 44; Gli-Sufu antag: -23; Beta apoptosis: 0; PAX8 reporter: -54

How did CN1c2ccc(Br)cc2[C@H]2[C@H](CCN2C(=O)c2cccc(F)c2)[C@@H]1CO do in these assays?
PAX8 reporter: -7

What do the screens show for `CN1C(=O)c2cc(NC(=O)C3CC3)ccc2OC[C@@H]2O[C@@H](CC(=O)NC3CCC3)CC[C@H]21`?
PAX8 reporter: -7

How did C[C@@H]1CN([C@@H](C)CO)C(=O)c2cc(NS(=O)(=O)c3cccs3)ccc2O[C@@H](C)CCCCO[C@H]1CN(C)Cc1ccc(C(F)(F)F)cc1 do in these assays?
PAX8 reporter: 84*

Results for N#Cc1c(-c2ccc(Br)cc2)cc(-c2cccnc2)nc1N ?
Shn3 inh set2: 5; Mdm2 MdmX PPI: -5; CSC inhib: 2; Gli-Sufu antag: 6; Beta apoptosis: 3; PAX8 reporter: -22

Results for CCCCCCCCN1C(=O)[C@@H](CC(=O)N2CCC(c3ccccc3)CC2)C[C@@]2(C(=O)OC)C1=C[C@H](C(C)(C)C)O[C@@H]2C ?
PAX8 reporter: -22

How did C(=C\c1nc(N2CCCCCC2)c2ccccc2n1)/c1ccccc1 do in these assays?
Shn3 inh set2: 65; Mdm2 MdmX PPI: -13; CSC inhib: 79*; Gli-Sufu antag: 13; Beta apoptosis: 109*; PAX8 reporter: -8

How did CC(C)NC(=O)N1CC2(C1)[C@H](c1ccccc1)[C@H](CO)N2CCC(F)(F)F do in these assays?
PAX8 reporter: -12

What do the screens show for `COC(=O)c1c(NC(=O)c2ccccc2)sc2c1CC(C)(C)NC2(C)C`?
Shn3 inh set2: -4; Mdm2 MdmX PPI: 42; CSC inhib: -5; Gli-Sufu antag: 33; Beta apoptosis: 0; PAX8 reporter: -7

How did O=C(Nc1ccc(Nc2ccncc2)cc1)c1ccc(Nc2ccnc3ccc([N+](=O)[O-])cc23)cc1[N+](=O)[O-] do in these assays?
Shn3 inh set2: 20; CSC inhib: 27; Gli-Sufu antag: 1; Beta apoptosis: 81*; PAX8 reporter: 13

How did CCc1nccn1C(=O)c1cnn2c(C(F)F)cc(-c3ccccc3)nc12 do in these assays?
Mdm2 MdmX PPI: 3; CSC inhib: -12; Beta apoptosis: -14

How did CCC(C)(C)NC(=O)c1cc(C(=O)OC)cc([N+](=O)[O-])c1 do in these assays?
Shn3 inh set2: -31; Mdm2 MdmX PPI: -7; CSC inhib: -6; Gli-Sufu antag: 5; Beta apoptosis: -5; PAX8 reporter: -7

Results for Cc1cccnc1Sc1c([N+](=O)[O-])ncn1C ?
Shn3 inh set2: 0; Mdm2 MdmX PPI: 17; CSC inhib: -18; Gli-Sufu antag: -3; Beta apoptosis: -2

How did COc1ccc([C@@]23Oc4cc(OC)cc(OC)c4[C@]2(O)[C@H](O)[C@H](C(=O)N(C)C)[C@H]3c2ccccc2)cc1 do in these assays?
Shn3 inh set2: 91*; Gli-Sufu antag: 77*; PAX8 reporter: 87*

What do the screens show for `O=C(CN1CC[n+]2c(-c3cccs3)csc21)c1ccc(-c2ccccc2)cc1`?
Shn3 inh set2: 14; Mdm2 MdmX PPI: 4; CSC inhib: 2; Gli-Sufu antag: 0; Beta apoptosis: 111*; PAX8 reporter: 46

Results for O=C(C[C@H]1CC[C@H]2[C@@H](COC[C@H](O)CN2C(=O)Nc2ccc(C(F)(F)F)cc2)O1)NC1Cc2ccccc2C1 ?
PAX8 reporter: 74*

What do the screens show for `O=C(c1ccco1)N1CCN(c2ncnc3sc4c(c23)CCC4)CC1`?
Shn3 inh set2: 24; Mdm2 MdmX PPI: 29; CSC inhib: -3; Gli-Sufu antag: 3; Beta apoptosis: 8; PAX8 reporter: 3

What do the screens show for `Cc1ccccc1NC(=O)c1ccc(-c2ccc(Cl)cc2Cl)o1`?
Shn3 inh set2: -16; Mdm2 MdmX PPI: 27; CSC inhib: 47; Gli-Sufu antag: -6; Beta apoptosis: 1

Results for C[C@@H]1CCCCO[C@@H](CN(C)C(=O)Nc2ccc(F)cc2)[C@H](C)CN([C@H](C)CO)C(=O)c2cc(NS(=O)(=O)c3ccc(Cl)cc3)ccc2O1 ?
PAX8 reporter: 91*

Results for C[C@@H]1CN([C@H](C)CO)C(=O)c2cc(C#Cc3cccc(F)c3)cnc2O[C@H]1CN(C)C(=O)C1CCC1 ?
PAX8 reporter: 21

What do the screens show for `C[C@H]1CN([C@@H](C)CO)C(=O)c2c(c3ccccc3n2C)-c2ccccc2CO[C@@H]1CN(C)Cc1ccc(C(F)(F)F)cc1`?
PAX8 reporter: 64*

Results for C[C@H](CO)N1C[C@H](C)[C@H](CN(C)S(=O)(=O)c2ccc(F)cc2)OCCCC[C@H](C)Oc2ccc(NC(=O)Nc3ccc(F)cc3)cc2C1=O ?
PAX8 reporter: 76*

What do the screens show for `O=C(NCc1ccccc1)[C@]1(Cc2ccccc2)N=C(c2ccc(OCCCO)cc2)O[C@@H]1c1ccccc1`?
PAX8 reporter: 94*

Results for O=C(C[C@H]1CC[C@H]2[C@@H](COC[C@H](O)CN2Cc2cccc(C(F)(F)F)c2)O1)NCc1ccc(Cl)cc1 ?
PAX8 reporter: 70*

What do the screens show for `C#CCN(C[C@@H]1[C@@H](OC(=O)Nc2cccs2)[C@@H](OC(=O)Nc2cccs2)Cn2c(=O)ccc(=O)n21)S(=O)(=O)c1ccc(C)cc1`?
Shn3 inh set2: -12; PAX8 reporter: 113*
